Reference: PubChem BioAssay (NCATS)
“And” between values parts separate entries of the source, which are not always exact repeats. Equal values may be shown once. Records with an inconclusive call do not appear. The source made the active and inactive calls. Unless noted, the call rests on the fitted dose curve; in most records, active means well fitted curve in the direction sought with a large enough effect; inconclusive means small, poorly fitted or top-dose-only effect, or another doubt; inactive means no such curve, though single readings can be large; an effect the other way counts as inactive or inconclusive.

What was measured:
[1] = molecular target: Cellular tumor antigen p53 (Homo sapiens) (UniProt P04637); assay: Primary qHTS for small molecule compounds that upregulate eGFP-tagged delta133p53alpha (in N-terminal) cells. (AID 2060322); conditions: NCI-H358 eGFP-delta133p53alpha fluorescence, 24 h; activation: active compounds read high; further: nearly all actives have a fitted effect of over 75% in size; further: potency means the concentration at half of the fitted maximal effect;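 on activation: cells pre-induced with doxycycline then dosed without doxycycline; series mostly up to about 56 µM; 0% = DMSO vehicle and 100% = reference activator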
How it was run: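 NCI-H358 cells pre-induced 24 h with 10 ng/ml doxycycline for eGFP-delta133p53alpha, plated dox-free and exposed 24 h at 37C to titrated compounds. Fixed, Hoechst-stained; gated GFP peak intensity by laser scanning cytometry, normalized to DMSO (0%) and 57.5 uM 5-azacytidine (100%).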

[2] = molecular target: Aldehyde dehydrogenase, mitochondrial (Homo sapiens) (UniProt P05091); assay: qHTS for Inhibitors of the Aldehyde Dehydrogenase Family (ALDH2) Confirmatory screens (AID 2061303; active means well fitted inhibition curve with a large enough effect; title and protocol of this record describe different tests; further: on the % scale 0 is the no-effect control and ±100 the full control effect; nearly all actives have a fitted effect of over 45% in size)
[3] = molecular target: Aldehyde dehydrogenase, mitochondrial (Homo sapiens) (UniProt P05091); assay: qHTS for Inhibitors of the Aldehyde Dehydrogenase Family (ALDH2) Primary screen (AID 2061308);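 further: plate controls were vehicle for no effect and reference inhibitor for full effect; nearly all actives have a fitted effect of over 55% in size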
[4] = molecular target: Retinaldehyde dehydrogenase 3 (Homo sapiens) (UniProt P47895); assay: qHTS for Inhibitors of the Aldehyde Dehydrogenase Family (ALDH1A3) Primary screen (AID 2061315); further: potency means the concentration at half of the fitted maximal effect;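 on activity change, negative = inhibition: plate controls were DMSO vehicle for no effect and reference inhibitor for full effect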
[5] = molecular target: Retinal dehydrogenase 2 (Homo sapiens) (UniProt O94788); assay: qHTS for Inhibitors of the Aldehyde Dehydrogenase Family (ALDH1A2) Confirmation screens (AID 2061314); further: on the % scale 0 is the no-effect control and ±100 the full control effect; nearly all actives have a fitted effect of over 65% in size
[6] = molecular target: Aldehyde dehydrogenase 1A1 (Homo sapiens) (UniProt P00352); assay: qHTS for Inhibitors of the Aldehyde Dehydrogenase Family (ALDH1A1) Confirmatory screens (AID 2061316); further: nearly all actives have a fitted effect of over 65% in size; further: potency means the concentration at half of the fitted maximal effect; on activity change, negative = inhibition: on the % scale 0 is the no-effect control and ±100 the full control effect
[7] = molecular target: Retinaldehyde dehydrogenase 3 (Homo sapiens) (UniProt P47895); assay: qHTS for Inhibitors of the Aldehyde Dehydrogenase Family (ALDH1A3) Validation screen (AID 2061312); further: on the % scale 0 is the no-effect control and ±100 the full control effect; nearly all actives have a fitted effect of over 45% in size
[8] = BET inhibitor-based combinations targeting novel dependencies in MECOM-rearranged (r) AML: OCI-AML3 cell line (AID 2202232); conditions: Potency: OCI-AML3 viability; further: nearly all actives have a fitted effect of over 35% in size; further: potency means the concentration at half of the fitted maximal effect
How it was run: (§1)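 Luminescent ATP readout (CellTiter-Glo) after 48 hr drug exposure gives viability. Curves span 11 concentrations and are normalized to DMSO and empty wells. Activity is reported as area under the curve and its Z-transform within each cell line.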

[9] = BET inhibitor-based combinations targeting novel dependencies in MECOM-rearranged (r) AML: MV-4-11 cell line (AID 2202233); further: nearly all actives have a fitted effect of over 45% in size; further: potency means the concentration at half of the fitted maximal effect
How it was run: (§2)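 Luminescent ATP readout (CellTiter-Glo, 15 min at room temperature) after 48 hr drug exposure gave viability. Dose-response curves, normalized to DMSO and empty-well controls, were summarized as area under the curve and its mean-centred Z-score.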

[10] = BET inhibitor-based combinations targeting novel dependencies in MECOM-rearranged (r) AML: HNT-34 cell line (AID 2202234); further: nearly all actives have a fitted effect of over 35% in size; further: potency means the concentration at half of the fitted maximal effect
How it was run: as §2

[11] = BET inhibitor-based combinations targeting novel dependencies in MECOM-rearranged (r) AML: UCSD-AML1 cell line (AID 2202235);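 further: series mostly up to about 46 µM; plate controls were DMSO vehicle wells for no effect and blank wells for full effect; nearly all actives have a fitted effect of over 40% in size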
How it was run: as §2

[12] = molecular target: Retinaldehyde dehydrogenase 3 (Homo sapiens) (UniProt P47895); assay: qHTS for Inhibitors of the Aldehyde Dehydrogenase Family (ALDH1A3) Confirmatory screens (AID 2061311); further: nearly all actives have a fitted effect of over 60% in size; further: potency means the concentration at half of the fitted maximal effect; on activity change, negative = inhibition: on the % scale 0 is the no-effect control and ±100 the full control effect
[13] = qHTS for Inhibitors of the Aldehyde Dehydrogenase Family (ALDH1A2, ALDH1A3, ALDH2, ALDH3A1) (AID 2061307); further: on the % scale 0 is the no-effect control and ±100 the full control effect; nearly all actives have a fitted effect of over 50% in size
[14] = BET inhibitor-based combinations targeting novel dependencies in MECOM-rearranged (r) AML: SET-2 cell line (AID 2202231); conditions: SET-2 AML cells viability, CellTiter-Glo luminescence, 48 h; viability: active compounds read low, series mostly up to about 46 µM;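 further: plate controls were DMSO treated cells for no effect and wells without cells for full effect; nearly all actives have a fitted effect of over 35% in size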
How it was run: as §1

[15] = BET inhibitor-based combinations targeting novel dependencies in MECOM-rearranged (r) AML: AML-191 cell line (AID 2202236;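 further: plate controls were vehicle wells for no effect and wells without cells for full effect; nearly all actives have a fitted effect of over 35% in size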)
How it was run: as §1

[16] = BET inhibitor-based combinations targeting novel dependencies in MECOM-rearranged (r) AML: AML-194 cell line (AID 2202237;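 further: plate controls were vehicle wells for no effect and wells without cells for full effect; nearly all actives have a fitted effect of over 40% in size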)
How it was run: as §1

Cellular tumor antigen p53 (Homo sapiens), sequence (P04637 whole entry, looked up): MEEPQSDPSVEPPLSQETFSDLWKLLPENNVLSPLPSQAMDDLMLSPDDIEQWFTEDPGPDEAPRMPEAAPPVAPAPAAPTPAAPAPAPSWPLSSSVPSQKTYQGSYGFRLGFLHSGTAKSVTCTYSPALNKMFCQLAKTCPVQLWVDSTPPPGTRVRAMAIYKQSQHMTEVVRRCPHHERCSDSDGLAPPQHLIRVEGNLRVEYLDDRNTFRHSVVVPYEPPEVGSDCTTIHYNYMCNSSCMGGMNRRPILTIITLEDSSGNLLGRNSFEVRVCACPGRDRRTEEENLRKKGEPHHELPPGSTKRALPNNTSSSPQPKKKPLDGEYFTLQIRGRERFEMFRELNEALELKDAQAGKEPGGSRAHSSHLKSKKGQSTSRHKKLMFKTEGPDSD

C=C1C(=O)OC2C1CCC(=C)C1CC(OC(C)=O)C(=C)C12 (stereo not drawn)
inactive: Potency [2] | Potency [3] | Potency [4]
active: Potency [1] 16.9 µM

COc1cc(C2Oc3c(OC)cc(CCCO[C@@H]4O[C@H](CO)[C@@H](O)[C@H](O)[C@H]4O)cc3C2CO)ccc1O (stereo partly drawn)
inactive: activation [1] -6.25% | Potency [2] | Potency [3] | Potency [5] | Potency [4] | Potency [6]

Cn1cc(-c2ccncc2)c(-c2ccc(OCc3ccc4ccccc4n3)cc2)n1
inactive: activation [1] -22.8% and -12.9% | Potency [2] | Potency [3] | Potency [7] | Potency [5] | Potency [4] | Potency [6] | Potency [11]
active: Potency [8] 11.8 µM | Potency [9] 5.9 µM | Potency [10] 23.5 µM

C=C1C(=O)OC2CC(C)=C(C(C)CCCO)C(O)C12 (stereo not drawn)
inactive: activation [1] 7.14% | Potency [2] | Potency [3] | Potency [5] | Potency [4]

COc1cc([C@H]2c3cc(O)c(OC)cc3C[C@@H](CO[C@@H]3O[C@H](CO)[C@@H](O)[C@H](O)[C@H]3O)[C@@H]2CO)ccc1O
inactive: activation [1] 9.82% | Potency [2] | Potency [3] | Potency [5]

CCOC(=O)C1=C(N)Oc2ccc(Cl)cc2C1C(C#N)C(=O)OCC (stereo not drawn)
inactive: Potency [2] | Potency [3] | Potency [7] | Potency [4] | Potency [6]
active: Potency [1] 23.9 µM | Potency [12] 12.7 µM

C[C@@H]1O[C@@H](O[C@H]2[C@H](O[C@H]3CO[C@@H](O[C@H]4CC[C@@]5(C)C(CC[C@]6(C)C5CC[C@]57OC[C@@]8(CC[C@](C)(CO)CC85)[C@H](O)C[C@]76C)C4(C)C)[C@H](O[C@@H]4O[C@H](CO)[C@@H](O)[C@H](O)[C@H]4O)[C@H]3O)O[C@H](CO)[C@@H](O)[C@@H]2O)[C@H](O)[C@H](O)[C@H]1O (stereo partly drawn)
inactive: activation [1] -4.58% | activity change, negative = inhibition [2] -29.1% [at 10 µM] | Potency [3] | activity, negative = inhibition [5] -8.29% [at 10 µM] | Potency [4] | activity change, negative = inhibition [6] -22.4% [at 10 µM]

COc1cccc(-c2ccc(NC(=O)C3=C(C(=O)O)CCC3)c(F)c2)c1
inactive: activation [1] -4.2% and -13.4% | Potency [2] | Potency [3] | Potency [10] | Potency [11]
active: Potency [6] 12.7 µM

COc1ccc2c(c1)O[C@H](O[C@@H]1O[C@H](CO)[C@@H](O)[C@H](O)[C@H]1O)C(=O)N2
inactive: activation [1] -12.5% | Potency [13] | Potency [3]
active: Potency [12] 13.9 µM | Potency [4] 6.31 µM

COC(=O)C1=CO[C@@H](O[C@@H]2O[C@H](COC(=O)/C=C/c3cc(OC)c(O)c(OC)c3)[C@@H](O)[C@H](O)[C@H]2O)[C@@H]2C(CO)=CC[C@H]12
inactive: activation [1] -16.8% | Potency [13] | Potency [3]

Clc1ccc2ncc(-c3cccc(NC4CNC4)n3)n2c1
inactive: activation [1] 11% | Potency [13] | Potency [3] | Potency [12] | Potency [4] | viability [14] 115% | Potency [8] | Potency [9] | Potency [10] | Potency [15] | Potency [16]
